Screens (PubChem BioAssay)
Rows were chosen to be rich in hits. Some 2.8% of all compounds tested hit in one or more screens of this group.
NSD2 inh: NSD2 histone methyltransferase inhibitors, primary screen, biochemical, AlphaScreen, single concentration, set 2; inhibition, % at 12.5 µM; AID 743445, 2014; actives 0.54% (n = 310,000); NSD2 peptide methylation, 120 min; in the data active means inhibition above about 50%
N-glyco inh: increase of ERlucT glycosylation luciferase signal, primary screen, N-linked glycosylation inhibitor project, D54 ERlucT cells, luminescence, set 2; actives 0.23% (n = 360,000); reporter increase, % at 12.5 µM; D54 ERlucT glycosylation luciferase reporter, 24 h; percent of 100 nM tunicamycin response;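 active means mean luciferase reporter signal, scaled so untreated is 0 and the glycosylation-blocking control 100, at or above a set limit in every replicate; inconclusive means mean reaches the limit but not every replicate does; inactive means mean below the limit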;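 further: luciferase carries N-glycosylation sites so blocking glycosylation raises the light; 0% = median of neutral control wells and 100% = median of 100 nM tunicamycin wells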
HIV Env fusion: inhibitors of HIV-1 Env-driven cell-cell fusion, primary screen, HeLa-JRFL effector, CEM21 target cells, luciferase | inhibition, % at 12.3 µM | actives 1.1% (n = 360,000) | AID 651610, 2012;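 active means mean replicate inhibition score of at least 50 and every replicate individually at or above 50; inconclusive means only one of the two criteria met; inactive means mean below 50 and not all replicates reaching 50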;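 further: 0% = plate neutral controls and 100% = maraviroc near 300 nM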
EBV LMP1 NFkB: EBV LMP1-driven NF-kappaB luciferase reporter inhibitors, primary screen, cell-based, luminescence, single point. LMP1-induced NF-kappaB luciferase reporter cells. inhibition, % at 12.5 µM. actives 0.69% (n = 350,000). AID 504558, 2011; in the data active means inhibition above about 41%; inconclusive means no clear call, values can overlap the other calls;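 further: 0% = neutral control wells and 100% = reference inhibitor control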
Shn3 3UTR inh: reduction of Shn3 3'UTR firefly luciferase signal, primary screen, Schnurri-3 inhibitor project, cell-based, Clone20 osteoblasts, set 2. actives 0.52% (n = 360,000). AID 588674, 2011. inhibition, % at 12.5 µM. Clone20 osteoblast Shn3 3'UTR firefly luciferase, 24 h;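 active means mean inhibition of at least 75% with every replicate also reaching 75%; inconclusive means mean inhibition at least 75% but some replicate below; inactive means mean inhibition below 75%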;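 further: 0% = median of neutral control wells and 100% = pilot-screen positive control compound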
PAX8 reporter: inhibitors of PAX8-driven TPO luciferase reporter, primary screen, RMG-I cells, single concentration. SteadyGlo, 24 h. inhibition, % at 12.6 µM. actives 1.2% (n = 360,000);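 active means mean replicate inhibition at least 60% with every replicate also reaching 60%; inconclusive means only one of the two criteria is met; inactive means mean below 60% and not all replicates reaching 60%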;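 further: luciferase light reporting Pax8 driven TPO promoter activity; plate controls were median of neutral control wells for no effect and mitoxantrone controls for full effect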
* hit, by the source's call; ? = inconclusive; / = no result given; [ ] = dose if it differs, or a comment.

SMILES | NSD2 inh | N-glyco inh | HIV Env fusion | EBV LMP1 NFkB | Shn3 3UTR inh | PAX8 reporter
O=C(CCN1CCCCC1)NCC[C@@H]1CC[C@@H](NC(=O)Cc2cccnc2)[C@H](CO)O1 | / | / | 5[16.7 µM] | / | / | -8
Cc1ccc(N(CC(O)Cn2c3ccccc3c3ccccc32)S(C)(=O)=O)cc1 (stereo not drawn) | 4 | -2 | / | -8 | -20 | /
COc1ccc(OCCNC(=O)/C=C/c2ccc([N+](=O)[O-])cc2)cc1 | 3 | 1 | 9 | 0 | 13 | 107*
COC(=O)[C@H](CC(C)C)NS(=O)(=O)N[C@@H](CC(C)C)C(=O)OC | / | -1 | -22 | 1 | -3 | -7
C[C@@H]1CN([C@@H](C)CO)S(=O)(=O)c2ccc(-c3ccncc3)cc2O[C@@H]1CN(C)C(=O)C1CCCCC1 | / | / | 24[16.7 µM] | / | / | /
CCCSc1nc2cc(S(=O)(=O)N3CCOCC3)ccc2n1CC | -6 | -2 | -5 | 67* | 4 | -6
Cc1nn(-c2ccccc2)c(Cl)c1C(=O)NCc1ccccc1F | -1 | 0 | -8 | -7 | 1 | 5
C[C@H](CO)N1C[C@H](C)[C@@H](CN(C)Cc2ccccc2)OCCCC[C@H](C)Oc2ccc(NC(=O)Nc3cccc4ccccc34)cc2C1=O | / | / | 5[16.7 µM] | / | / | -2
CCOc1ccc(NC(=O)COc2ccc(C(=O)NCCc3ccccc3)cc2)cc1 | -2 | -1 | / | -5 | 12 | 73*
O=C(Cn1cc(C(F)(F)F)ccc1=O)Nc1ccc2c(c1)OCO2 | 0 | 1 | 24 | 0 | 13 | 95*
CCC1(O)C(=O)OCc2c1cc1n(c2=O)Cc2cc3c(N)cccc3nc2-1 (stereo not drawn) | 2 | -10 | 68* | 73* | 12 | 110*
COCC(=O)N(C)C[C@H]1Oc2cc(C#CCC3CCCC3)ccc2S(=O)(=O)N([C@H](C)CO)C[C@H]1C | / | / | 4[16.7 µM] | / | / | 69*
O=C(C[C@H]1C=C[C@H](NC(=O)C2CCOCC2)[C@@H](CO)O1)Nc1nccs1 | / | / | -29[16.7 µM] | / | / | 10
O=[N+]([O-])c1ccc2ncnc(N3CCN(Cc4ccc5c(c4)OCO5)CC3)c2c1 | 16 | -13 | 48 | 42* | 85 | -11
CCC(=O)N1[C@@H]2c3ccc(-c4cccnc4)c(=O)n3C[C@H]1[C@H](CO)[C@H]2C(=O)NC1CCC1 | / | / | / | / | / | 3
NS(=O)(=O)c1ccc(N=Nc2ccc(O)c3ncccc23)cc1 | 5 | 1 | 61* | 18 | 78 | 60
CCC(=O)NC(c1ccco1)c1cc(Cl)c2cccnc2c1O (stereo not drawn) | -3 | -10 | ? | 13 | 83 | 85*
CCOC(=O)OC(C)OC(=O)[C@@H]1N2C(=O)[C@@H](NC(=O)[C@H](N)c3ccccc3)[C@H]2SC1(C)C (stereo partly drawn) | / | 2 | 25 | 56* | 9 | -8
COc1cc(/C=C/C(=O)N2CCN(C(=O)/C=C/c3cc(OC)c(OC)c(OC)c3)CC2)cc(OC)c1OC | 12 | 9 | / | -8 | -9 | /
CCCC#Cc1ccc2c(c1)O[C@H](CN(C)Cc1ccc3c(c1)OCO3)[C@H](C)CN([C@H](C)CO)S2(=O)=O | / | / | 56*[16.7 µM] | / | / | /
C[C@@H]1CCCCO[C@@H](CN(C)Cc2ccccc2)[C@@H](C)CN([C@@H](C)CO)C(=O)c2cc(NC(=O)Nc3ccc(C(F)(F)F)cc3)ccc2O1 | / | / | 31[16.7 µM] | / | / | 52
Cc1ccc(Nc2nc(N)nc(N)c2N=O)cc1C | 9 | -2 | / | / | -1 | /
Cc1ccc(NC(=O)Cn2c(=O)n(Cc3ccco3)c(=O)c3ccccc32)c(C)c1 | 0 | 0 | -46 | -3 | 9 | 4
CO[C@H]1CN(C)C(=O)c2cc(NC(=O)C3CCC3)ccc2OC[C@H](C)N(C)C[C@@H]1C | / | / | 12[16.7 µM] | / | / | -6
CC(C)C[C@H]1CN([C@@H](Cc2ccc(O)cc2)CN2CCC[C@H]2CN2C(=O)C(=O)NC[C@@H]2Cc2ccc(O)cc2)C(=O)C(=O)N1CCc1ccccc1 | / | / | 60* | / | / | 3
SMILES | NSD2 inh | N-glyco inh | HIV Env fusion | EBV LMP1 NFkB | Shn3 3UTR inh | PAX8 reporter
C[C@@H]1CCCCO[C@@H](CN(C)C(=O)NC2CCCCC2)[C@H](C)CN([C@H](C)CO)C(=O)c2cc(NC(=O)Nc3ccc4c(c3)OCO4)ccc2O1 | / | / | 8[16.7 µM] | / | / | 47
COC(=O)c1cn(C[C@H](Cc2ccccc2)NC(=O)Nc2ccccc2)nn1 | / | / | -121[16.7 µM] | / | / | -8
Cc1c(C(=O)Nc2nccs2)sc2nc(-c3cccs3)cc(C(F)(F)F)c12 | 4 | 2 | 57* | 2 | -4 | /
O=C(O)c1ccc(N/N=C/c2cc3cc4c(cc3nc2Cl)OCCO4)cc1 | / | -13 | -59 | 42* | -29 | 18
Cc1sc2ncnc(SCC(=O)N3CCN(C(=O)c4ccco4)CC3)c2c1C | -1 | -3 | / | 8 | 13 | /
CC(NC(=O)C12CC3CC(C)(CC(C)(C3)C1)C2)c1ccncc1 (stereo not drawn) | -3 | 0 | 65* | 26 | 8 | 0
C[C@@H]1CN([C@H](C)CO)C(=O)Cc2cc(NC(=O)CCCCCC(=O)Nc3ccccc3N)ccc2O[C@@H]1CN(C)Cc1ccc(Cl)c(Cl)c1 | / | / | 14[16.7 µM] | / | / | 52
O=C1Nc2ccccc2/C1=N/N=C/c1cccc(O)c1 | 0 | 7 | -55 | -2 | -10 | -3
OC(c1ccccc1)C(O)C(c1ccccc1)N1CCCCC1 (stereo not drawn) | 3 | 5 | -14 | -8 | 92* | -6
COC(=O)C[C@H]1C[C@@H]2c3cc(NS(C)(=O)=O)ccc3O[C@@H]2[C@@H](CO)O1 | / | / | -1[16.7 µM] | / | / | -4
C[C@@H]1CN([C@H](C)CO)C(=O)Cc2cc(NC(=O)Nc3ccc(C(F)(F)F)cc3)ccc2O[C@@H]1CN(C)C(=O)Nc1ccc(C(F)(F)F)cc1 | / | / | 6[16.7 µM] | / | / | -1
CN1c2ccc(C3=CCCCC3)cc2[C@H]2[C@H](CCN2C(=O)C2CC2)[C@@H]1CO | / | / | 98*[16.7 µM] | / | / | 100*
